In PubChem BioAssay AID2331 (The Scripps Research Institute Molecular Screening Center, 2010):
Some of the results follow. Activity calls are given as the source filed them. Rule as the data show it: active = inhibition above about 9.5%; inactive = the rest.

target: Serine/threonine-protein phosphatase 5 (Homo sapiens) (UniProt P53041); assay: inhibition of human PPP5C phosphatase activity – biochemical, fluorescence, confirmation (AID 2331); settings: Purified PP5, fluorogenic phosphatase substrate, at 6.7 µM, stronger effect = higher value
Sequence (P53041 whole entry, looked up): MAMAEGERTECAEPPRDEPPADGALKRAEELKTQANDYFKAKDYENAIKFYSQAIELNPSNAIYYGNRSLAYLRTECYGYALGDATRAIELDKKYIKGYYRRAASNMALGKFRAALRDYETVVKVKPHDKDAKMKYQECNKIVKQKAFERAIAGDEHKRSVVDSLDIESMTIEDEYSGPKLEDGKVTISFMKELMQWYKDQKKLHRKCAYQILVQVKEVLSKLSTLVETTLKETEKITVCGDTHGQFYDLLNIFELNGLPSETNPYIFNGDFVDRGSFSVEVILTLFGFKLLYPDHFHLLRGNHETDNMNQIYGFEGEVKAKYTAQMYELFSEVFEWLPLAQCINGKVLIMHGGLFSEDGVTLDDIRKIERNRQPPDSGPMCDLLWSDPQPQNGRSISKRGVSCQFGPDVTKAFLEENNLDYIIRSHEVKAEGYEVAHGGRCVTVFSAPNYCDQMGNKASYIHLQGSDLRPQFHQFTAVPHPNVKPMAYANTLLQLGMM

inhibition, active:
N#Cc1c(N2CCCCC2)nc(N)c2c(N)nc(SCC(=O)O)cc12 36.8%
COCCN1C=C2C(=O)C(C)(OC(=O)C3CCCC3)C(=O)C=C2C=C1c1ccsc1 (stereo not drawn) 43.5%
O=C(O)c1n[nH]nc1-c1ccccc1 41.3%

inhibition, inactive:
COc1cc(C(F)(F)F)c(C(=O)N(C)c2ccc(Cl)cc2)cn1 -0.02%
CCOC(=O)Nc1ccc2c(c1)N(C(=O)CN1CCN3CCCC3C1)c1ccccc1CC2 (stereo not drawn) -4.11%
CCN1CCN(CCNC(=O)c2ccc(/C=C3/Sc4ccccc4N(Cc4cccc(C)c4)C3=O)cc2)CC1 1.06%
CN(c1ccccc1)S(=O)(=O)c1ccc(NC(=O)COc2ccccc2)cc1 1.21%
O=C(C1=C[C@H](c2ccc(C(F)(F)F)cc2)C[C@H](OCc2ccc(CO)cc2)O1)N1CCN(Cc2ccccc2)CC1 3.97%
CN(C)c1nc(N)nc(CSc2nnnn2-c2cccc3ccccc23)n1 -0.03%
COc1cc(/C=C2/SC(=S)N(Cc3ccccc3)C2=O)cc(OC)c1O 0.02%
Cc1nnc(SCc2nc3ccccc3nc2C)s1 -2.92%
O=c1ccc2c(-c3ccccc3S(=O)(=O)O)c3ccc(O)c(O)c3oc-2c1O 3.55%
Cc1nc(NC(CC(C)C)C(=O)O)c2nc(C)oc2n1 (stereo not drawn) -2.93%
Cc1sc(NC(=O)C2C3CCC(O3)C2C(=O)O)c(C(=O)OC(C)C)c1-c1ccc(Cl)cc1 (stereo not drawn) 3.03%
O=[N+]([O-])c1cccc2ncccc12 -1.87%
COc1ccc(OC)c(C(=O)c2ccc(C(=O)O)cc2)c1 -7.99%
C[C@@]12C(=O)N(c3cccc(Br)c3)C(=O)N1[C@H](c1ccc(Cl)cc1)[C@@H]1C(=O)N(C3CCCCC3)C(=O)[C@@H]12 7.67%
CNC(=S)NNC(=O)c1oc2nc(-c3ccccc3)cc(-c3ccco3)c2c1N -5.36%
